This is part of a sample that, as a whole, favours compounds with a hit. Of some 79,000 tested, about 15% had one in any assay. Active and inactive are the calls of the source. No stated cut-off is given here; in the data, active means growth inhibition above about 70%; inactive means the rest.
How the values were obtained:
[1] = NCI Yeast Anticancer Drug Screen. Data for the rad52 strain (AID 147);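 further: 0% = growth of vehicle-treated control cultures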; conditions: S. cerevisiae rad52 mutant growth inhibition, active compounds read high
Procedure, shortened: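 DNA repair-defective yeast; compound exposure; growth scored against vehicle controls.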

[2] = NCI Yeast Anticancer Drug Screen. Data for the wt1 strain (AID 149);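 further: 0% = growth of vehicle-treated wt1 cultures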; conditions: S. cerevisiae wt1 strain (SPY 50644) growth inhibition, active compounds read high
Procedure, shortened: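 wt1 yeast, compound-treated; % growth inhibition vs vehicle control.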

[3] = NCI Yeast Anticancer Drug Screen. Data for the rad50EPP+ strain (AID 151);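 further: 0% = growth of vehicle-treated control cultures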; conditions: S. cerevisiae rad50 mutant strain, active compounds read high
Procedure, shortened: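 rad50EPP+ yeast treated with test compounds. Readout: growth vs vehicle control.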

[4] = NCI Yeast Anticancer Drug Screen. Data for the mgt1 strain (AID 153); conditions: S. cerevisiae mgt1 mutant growth inhibition, active compounds read high
Procedure, shortened: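 Growth inhibition relative to vehicle controls was scored for the mgt1 yeast strain after compound exposure.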

[5] = NCI Yeast Anticancer Drug Screen. Data for the rad50 strain (AID 155);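 further: 0% = growth of vehicle-only cultures of the same strain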; conditions: S. cerevisiae rad50 strain growth inhibition, active compounds read high
Procedure, shortened: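 Genetically altered yeast (DNA repair pathway); compound treatment; growth inhibition vs vehicle ctrl.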

[6] = NCI Yeast Anticancer Drug Screen. Data for the mec2-1 strain (AID 157); conditions: S. cerevisiae mec2-1 strain, active compounds read high
Procedure, shortened: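 Growth inhibition is read against vehicle-treated controls after compound exposure of the mec2-1 yeast strain, which is defective in DNA damage repair or cell cycle control.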

[7] = NCI Yeast Anticancer Drug Screen. Data for the sgs1 mgt1 strain (AID 161);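 further: 0% = growth of cultures given vehicle only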; conditions: S. cerevisiae sgs1 mgt1 strain, active compounds read high
Procedure, shortened: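 Percent growth inhibition was derived by comparing compound-exposed mutant yeast with vehicle-exposed cultures. The strain carries alterations in DNA damage repair.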

[8] = NCI Yeast Anticancer Drug Screen. Data for the CLN2oe strain (AID 163);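 further: 0% = growth of vehicle-only control cultures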; conditions: S. cerevisiae CLN2oe strain, active compounds read high
Procedure, shortened: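 Compound-treated yeast; growth vs vehicle ctrl = % inhibition. Genetically altered strain (cell-cycle control).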

[9] = NCI Yeast Anticancer Drug Screen. Data for the cln2 rad14 strain (AID 165);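 further: 0% = growth equal to vehicle treated cultures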; conditions: S. cerevisiae cln2 rad14 strain, active compounds read high
Procedure, shortened: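 Growth inhibition, relative to vehicle-treated controls, is the read-out. The test organism is a yeast strain with defined genetic alterations, cln2 rad14.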

[10] = NCI Yeast Anticancer Drug Screen. Data for the bub3 strain (AID 167); conditions: S. cerevisiae bub3 mutant strain, active compounds read high
Procedure, shortened: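 Yeast carrying a defined mutation is treated with each compound, and growth is compared with that of vehicle-exposed cells to give inhibition.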

[11] = NCI Yeast Anticancer Drug Screen. Data for the wt2 strain (AID 169);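 further: 0% = growth of vehicle-treated yeast cultures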; conditions: S. cerevisiae wt2 strain growth inhibition, active compounds read high
Procedure, shortened: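 Compound exposure of yeast; growth compared with vehicle controls; inhibition reported.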

[12] = NCI Yeast Anticancer Drug Screen. Data for the mlh1 strain (AID 171);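 further: 0% = growth of vehicle-treated control cultures of the same strain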; conditions: S. cerevisiae mlh1 strain growth inhibition, active compounds read high
Procedure, shortened: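 Compounds are applied to a genetically altered yeast strain, and its growth is compared with that of vehicle-treated cultures to give percent inhibition.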

[13] = NCI Yeast Anticancer Drug Screen. Data for the mlh1 rad18 strain (AID 175); conditions: S. cerevisiae mlh1 rad18 strain growth inhibition, active compounds read high
Procedure, shortened: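 Cells of a genetically altered yeast strain, deficient in DNA damage repair, were treated with compound. Their growth was then compared with that of vehicle-treated cultures to give inhibition.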

[14] = NCI Yeast Anticancer Drug Screen. Data for the rad18 strain (AID 177); conditions: S. cerevisiae rad18 mutant growth inhibition, active compounds read high
Procedure, shortened: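 Compounds are applied to a repair-deficient yeast strain, and growth is compared with that of vehicle-treated cultures to give percent inhibition.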

[15] = at 5.0 µM (retest, dose inferred, filed as 0.5)
[16] = at 50.0 µM (retest, dose inferred, filed as 5.0)

Measured: growth inhibition

CCN(CC)CCBr
active: [1]; at 100.0 µM 82% | [3]; at 100.0 µM 92% | [5]; at 50.0 µM 70.2% | [5]; at 100.0 µM 89% | [14]; at 11.0 µM 86% | [14]; at 33.0 µM 92% | [14]; at 100.0 µM 96%
inactive: [1]; at 1.2 µM 1% | [1]; at 3.7 µM 4% | [1]; at 11.0 µM 12% | [1]; at 33.0 µM 43% | [2]; at 1.2 µM -1% | [2]; at 3.7 µM 1% | [2]; at 11.0 µM -6% | [2]; at 33.0 µM -4% | [2]; at 100.0 µM -8% | [3]; at 1.2 µM 2% | [3]; at 3.7 µM 6% | [3]; at 11.0 µM 27% | [3]; at 33.0 µM 68% | [4]; at 1.2 µM -2% | [4]; at 3.7 µM 0% | [4]; at 11.0 µM -1% | [4]; at 33.0 µM -1% | [4]; at 100.0 µM -2% | [5]; at 1.2 µM 0% | [5]; at 3.7 µM -38% | [5]; [15] 9% | [5]; at 11.0 µM 13% | [5]; at 33.0 µM 53% | [5]; [16] 65% | [6]; at 1.2 µM -1% | [6]; at 3.7 µM 0% | [6]; [15] -9% | [6]; at 11.0 µM 3% | [6]; at 33.0 µM 1% | [6]; [16] 7% | [6]; at 50.0 µM -12.4% | [6]; at 100.0 µM 28% | [7]; [15] 4% | [7]; [16] 38% | [7]; at 50.0 µM 37.5% | [8]; at 1.2 µM 0% | [8]; at 3.7 µM -5% | [8]; at 11.0 µM -5% | [8]; at 33.0 µM -7% | [8]; at 100.0 µM -4% | [9]; [15] -2% | [9]; [16] 1% | [9]; at 50.0 µM 1.5% | [10]; at 1.2 µM 0% | [10]; at 3.7 µM -3% | [10]; [15] -3% | [10]; at 11.0 µM -7% | [10]; at 33.0 µM -6% | [10]; [16] -7% | [10]; at 50.0 µM -11.4% | [10]; at 100.0 µM -16% | [11]; at 1.2 µM -1% | [11]; at 3.7 µM 6% | [11]; at 11.0 µM 0% | [11]; at 33.0 µM -3% | [11]; at 100.0 µM -3% | [12]; at 1.2 µM -1% | [12]; at 3.7 µM -1% | [12]; at 11.0 µM -1% | [12]; at 33.0 µM -2% | [12]; at 100.0 µM -1% | [13]; [15] 5% | [13]; [16] 15% | [13]; at 50.0 µM 19.9% | [14]; at 1.2 µM 17% | [14]; at 3.7 µM 54%
